# Measured values as given in ChEMBL document CHEMBL2218924, “A broad activity screen in support of a chemogenomic map for kinase signalling research and drug discovery” (Biochem J, 2013).
# What was measured:
# [1] = target: Platelet-derived growth factor receptor alpha (Homo sapiens) (UniProt P16234); details: at 10 µM
# [2] = target: Platelet-derived growth factor receptor beta (Homo sapiens) (UniProt P09619); details: at 1 µM
# [3] = target: Platelet-derived growth factor receptor beta (Homo sapiens) (UniProt P09619); details: at 10 µM
# [4] = target: T1, 3-phosphoinositide-dependent protein kinase 1 (Homo sapiens) (UniProt O15530); details: at 1 µM
# T1 sequence (whole entry): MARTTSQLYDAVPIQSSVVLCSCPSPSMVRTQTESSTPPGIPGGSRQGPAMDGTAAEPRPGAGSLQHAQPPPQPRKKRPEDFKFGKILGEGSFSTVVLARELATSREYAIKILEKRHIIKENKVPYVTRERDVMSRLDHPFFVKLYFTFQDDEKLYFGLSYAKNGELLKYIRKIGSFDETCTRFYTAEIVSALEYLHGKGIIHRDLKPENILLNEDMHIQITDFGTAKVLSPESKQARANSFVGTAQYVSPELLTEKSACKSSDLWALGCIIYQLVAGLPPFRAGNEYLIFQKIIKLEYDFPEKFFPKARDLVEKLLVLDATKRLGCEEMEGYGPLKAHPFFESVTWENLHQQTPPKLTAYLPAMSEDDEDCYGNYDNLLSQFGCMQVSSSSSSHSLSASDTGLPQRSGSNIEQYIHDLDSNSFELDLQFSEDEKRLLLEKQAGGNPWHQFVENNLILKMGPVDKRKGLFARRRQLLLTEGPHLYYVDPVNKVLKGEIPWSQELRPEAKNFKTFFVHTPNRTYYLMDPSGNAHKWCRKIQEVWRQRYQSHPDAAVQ
# [5] = target: T1, 3-phosphoinositide-dependent protein kinase 1 (Homo sapiens); details: at 10 µM
# [6] = target: cAMP-dependent protein kinase catalytic subunit alpha (Homo sapiens) (UniProt P17612); details: at 1 µM
# [7] = target: cAMP-dependent protein kinase catalytic subunit alpha (Homo sapiens) (UniProt P17612); details: at 10 µM
# [8] = target: RAC-alpha serine/threonine-protein kinase (Homo sapiens) (UniProt P31749); details: at 1 µM
# [9] = target: RAC-alpha serine/threonine-protein kinase (Homo sapiens) (UniProt P31749); details: at 10 µM
# [10] = target: RAC-gamma serine/threonine-protein kinase (Homo sapiens) (UniProt Q9Y243); details: at 1 µM
# Sequence of RAC-gamma serine/threonine-protein kinase (Homo sapiens) (Q9Y243 whole entry): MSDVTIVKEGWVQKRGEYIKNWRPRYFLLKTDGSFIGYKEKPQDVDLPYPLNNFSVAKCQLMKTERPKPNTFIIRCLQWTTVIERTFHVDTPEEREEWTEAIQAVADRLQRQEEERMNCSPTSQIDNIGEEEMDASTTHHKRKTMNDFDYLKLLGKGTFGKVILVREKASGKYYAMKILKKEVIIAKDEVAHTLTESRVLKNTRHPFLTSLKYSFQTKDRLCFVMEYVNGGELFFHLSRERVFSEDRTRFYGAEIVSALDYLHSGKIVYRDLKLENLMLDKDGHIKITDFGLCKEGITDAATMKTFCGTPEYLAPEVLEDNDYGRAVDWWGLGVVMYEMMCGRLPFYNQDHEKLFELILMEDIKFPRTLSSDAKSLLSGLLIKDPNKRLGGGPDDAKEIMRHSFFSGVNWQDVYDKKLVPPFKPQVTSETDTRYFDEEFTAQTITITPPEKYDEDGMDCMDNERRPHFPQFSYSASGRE
# [11] = target: RAC-gamma serine/threonine-protein kinase (Homo sapiens) (UniProt Q9Y243); details: at 10 µM
# [12] = target: Protein kinase C alpha type (Homo sapiens) (UniProt P17252); details: at 1 µM
# [13] = target: Protein kinase C alpha type (Homo sapiens) (UniProt P17252); details: at 10 µM
# [14] = target: Protein kinase C beta type (Homo sapiens) (UniProt P05771); details: at 1 µM
# Sequence of Protein kinase C beta type (Homo sapiens) (P05771 2-671 limits assumed): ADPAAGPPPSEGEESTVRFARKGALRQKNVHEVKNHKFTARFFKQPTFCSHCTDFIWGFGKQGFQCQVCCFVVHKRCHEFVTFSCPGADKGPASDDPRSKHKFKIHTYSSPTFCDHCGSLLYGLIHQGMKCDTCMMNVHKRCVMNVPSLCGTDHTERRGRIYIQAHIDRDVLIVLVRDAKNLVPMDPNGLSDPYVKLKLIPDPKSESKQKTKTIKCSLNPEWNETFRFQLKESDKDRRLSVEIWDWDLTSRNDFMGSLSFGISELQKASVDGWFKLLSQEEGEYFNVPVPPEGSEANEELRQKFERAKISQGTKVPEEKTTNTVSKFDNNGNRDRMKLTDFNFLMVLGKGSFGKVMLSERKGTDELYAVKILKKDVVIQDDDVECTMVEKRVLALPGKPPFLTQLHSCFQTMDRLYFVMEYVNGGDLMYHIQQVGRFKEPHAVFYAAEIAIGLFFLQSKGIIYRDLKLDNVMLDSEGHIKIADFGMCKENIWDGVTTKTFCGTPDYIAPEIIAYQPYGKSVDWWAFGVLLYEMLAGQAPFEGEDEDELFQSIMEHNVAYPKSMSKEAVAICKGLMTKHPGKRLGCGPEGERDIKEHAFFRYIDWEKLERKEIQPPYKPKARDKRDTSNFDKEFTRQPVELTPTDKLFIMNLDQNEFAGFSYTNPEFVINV
# [15] = target: Protein kinase C beta type (Homo sapiens) (UniProt P05771); details: at 10 µM
# [16] = target: Protein kinase C beta type (Homo sapiens) (UniProt P05771); details: at 1 µM; remark: listed apart in the source
# [17] = target: Protein kinase C beta type (Homo sapiens) (UniProt P05771); details: at 10 µM; remark: listed apart in the source
# [18] = target: Protein kinase C gamma type (Homo sapiens) (UniProt P05129); details: at 1 µM
# [19] = target: Protein kinase C gamma type (Homo sapiens) (UniProt P05129); details: at 10 µM
# [20] = target: Protein kinase C delta type (Homo sapiens) (UniProt Q05655); details: at 1 µM
# Sequence of Platelet-derived growth factor receptor alpha (Homo sapiens) (P16234 whole entry): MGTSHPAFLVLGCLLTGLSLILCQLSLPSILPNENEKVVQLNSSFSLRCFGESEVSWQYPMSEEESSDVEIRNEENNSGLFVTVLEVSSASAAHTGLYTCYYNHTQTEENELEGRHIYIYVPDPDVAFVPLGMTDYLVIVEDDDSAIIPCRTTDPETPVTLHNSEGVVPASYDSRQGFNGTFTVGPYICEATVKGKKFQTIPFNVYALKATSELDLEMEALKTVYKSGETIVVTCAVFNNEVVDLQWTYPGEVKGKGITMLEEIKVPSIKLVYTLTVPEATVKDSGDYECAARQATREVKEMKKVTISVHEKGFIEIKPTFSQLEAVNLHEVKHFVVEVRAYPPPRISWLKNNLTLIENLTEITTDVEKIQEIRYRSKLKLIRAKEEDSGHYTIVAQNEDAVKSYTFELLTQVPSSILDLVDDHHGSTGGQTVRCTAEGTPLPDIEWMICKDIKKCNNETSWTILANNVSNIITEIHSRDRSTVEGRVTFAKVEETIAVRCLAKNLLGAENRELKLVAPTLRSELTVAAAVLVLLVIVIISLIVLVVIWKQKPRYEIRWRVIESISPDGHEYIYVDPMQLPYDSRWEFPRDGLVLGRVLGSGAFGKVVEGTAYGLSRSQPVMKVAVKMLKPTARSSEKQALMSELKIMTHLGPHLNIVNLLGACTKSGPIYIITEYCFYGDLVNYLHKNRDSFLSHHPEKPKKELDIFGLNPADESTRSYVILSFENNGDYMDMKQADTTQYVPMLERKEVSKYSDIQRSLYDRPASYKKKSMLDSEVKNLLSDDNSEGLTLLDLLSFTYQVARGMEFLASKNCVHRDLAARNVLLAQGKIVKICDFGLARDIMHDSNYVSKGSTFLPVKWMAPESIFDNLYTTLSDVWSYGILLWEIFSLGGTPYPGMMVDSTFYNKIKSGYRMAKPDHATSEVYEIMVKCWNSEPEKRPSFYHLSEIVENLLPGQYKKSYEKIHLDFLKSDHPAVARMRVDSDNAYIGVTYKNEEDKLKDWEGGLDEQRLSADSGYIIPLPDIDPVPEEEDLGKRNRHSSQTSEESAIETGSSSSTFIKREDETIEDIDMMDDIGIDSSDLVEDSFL
# Sequence of Platelet-derived growth factor receptor beta (Homo sapiens) (P09619 whole entry): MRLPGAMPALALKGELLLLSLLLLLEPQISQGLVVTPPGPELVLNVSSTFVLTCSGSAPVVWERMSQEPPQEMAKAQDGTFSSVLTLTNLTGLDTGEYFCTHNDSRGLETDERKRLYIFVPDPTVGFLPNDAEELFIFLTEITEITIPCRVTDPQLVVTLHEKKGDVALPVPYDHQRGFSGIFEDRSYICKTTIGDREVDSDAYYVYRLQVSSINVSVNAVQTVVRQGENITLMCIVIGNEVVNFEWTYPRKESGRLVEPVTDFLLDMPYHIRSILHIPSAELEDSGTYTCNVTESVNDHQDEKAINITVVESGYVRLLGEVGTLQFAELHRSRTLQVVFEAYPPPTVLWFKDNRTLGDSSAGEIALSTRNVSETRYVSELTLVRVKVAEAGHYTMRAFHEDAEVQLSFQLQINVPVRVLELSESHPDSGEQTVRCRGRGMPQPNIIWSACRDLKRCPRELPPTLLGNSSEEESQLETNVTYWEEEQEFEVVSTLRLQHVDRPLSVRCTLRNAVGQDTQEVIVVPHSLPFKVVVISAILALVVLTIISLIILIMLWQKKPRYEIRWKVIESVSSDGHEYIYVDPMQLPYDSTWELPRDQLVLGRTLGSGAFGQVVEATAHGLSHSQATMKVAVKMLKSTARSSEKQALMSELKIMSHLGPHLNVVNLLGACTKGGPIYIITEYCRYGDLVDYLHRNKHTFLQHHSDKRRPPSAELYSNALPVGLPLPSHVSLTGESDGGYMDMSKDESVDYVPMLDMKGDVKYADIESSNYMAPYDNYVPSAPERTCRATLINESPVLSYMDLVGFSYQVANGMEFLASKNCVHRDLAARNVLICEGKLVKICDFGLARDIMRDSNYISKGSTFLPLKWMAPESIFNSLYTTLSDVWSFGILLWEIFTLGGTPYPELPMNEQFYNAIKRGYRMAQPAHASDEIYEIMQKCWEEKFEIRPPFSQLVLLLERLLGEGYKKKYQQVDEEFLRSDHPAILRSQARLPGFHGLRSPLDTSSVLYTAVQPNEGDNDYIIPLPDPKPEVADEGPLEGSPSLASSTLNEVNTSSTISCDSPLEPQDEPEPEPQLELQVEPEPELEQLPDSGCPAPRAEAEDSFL
compound,measurement,setting,value
O=c1[nH]c2ccccc2n1C1CCN(Cc2ccc(-c3nc4cc5[nH]cnc5cc4nc3-c3ccccc3)cc2)CC1,residual activity,[1],101%
same,residual activity,[2],108%
same,residual activity,[3],96%
same,residual activity,[4],113%
same,residual activity,[5],120%
same,residual activity,[6],97%
same,residual activity,[7],145%
same,residual activity,[8],98%
same,residual activity,[9],90%
same,residual activity,[10],118%
same,residual activity,[11],69%
same,residual activity,[12],104%
same,residual activity,[13],104%
same,residual activity,[14],102%
same,residual activity,[15],93%
same,residual activity,[16],88%
same,residual activity,[17],93%
same,residual activity,[18],108%
same,residual activity,[19],98%
same,residual activity,[20],107%
COc1cc2ncnc(Nc3cccc(Cl)c3)c2cc1OC,residual activity,[8],86%
COC(=O)[C@@]1(O)C[C@H]2O[C@]1(C)n1c3ccccc3c3c4c(c5c6ccccc6n2c5c31)C(=O)NC4,residual activity,[1],8%
same,residual activity,[2],46%
same,residual activity,[3],8%
same,residual activity,[4],-1%
same,residual activity,[5],0%
same,residual activity,[6],7%
same,residual activity,[7],3%
same,residual activity,[8],101%
same,residual activity,[9],37%
same,residual activity,[10],11%
same,residual activity,[11],3%
same,residual activity,[12],19%
same,residual activity,[13],0%
same,residual activity,[14],53%
same,residual activity,[15],13%
same,residual activity,[16],67%
same,residual activity,[17],18%
same,residual activity,[18],19%
same,residual activity,[19],2%
same,residual activity,[20],18%
O=C1Nc2cc(Br)ccc2/C1=C1/Nc2ccccc2/C1=N\O,residual activity,[8],114%
same,residual activity,[9],107%
Cc1ccc(S(=O)(=O)/C=C/C#N)cc1,residual activity,[8],107%
same,residual activity,[9],112%
CC(C)(C)n1nc(Cc2cccc3ccccc23)c2c(N)ncnc21,residual activity,[8],96%
same,residual activity,[9],107%
O=C1NC(=O)c2c1c1c3ccccc3n3c1c1c2c2ccccc2n1C1CCC3O1,residual activity,[1],81%
same,residual activity,[2],90%
same,residual activity,[3],86%
same,residual activity,[4],27%
same,residual activity,[5],4%
same,residual activity,[6],70%
same,residual activity,[7],68%
same,residual activity,[10],96%
same,residual activity,[11],84%
same,residual activity,[12],96%
same,residual activity,[14],95%
same,residual activity,[15],91%
same,residual activity,[18],92%
same,residual activity,[19],96%
O=C(O)c1ccc2c3c1cccc3c(=O)n1c3ccccc3nc21,residual activity,[8],111%
same,residual activity,[9],100%
CC(=O)c1ccc(N2CCOCC2)cc1O,residual activity,[8],101%
same,residual activity,[9],111%
COc1cc2ncnc(Nc3ccc(OCc4ccccc4)cc3)c2cc1OC,residual activity,[1],57%
same,residual activity,[2],106%
same,residual activity,[3],89%
same,residual activity,[4],119%
same,residual activity,[5],114%
same,residual activity,[6],88%
same,residual activity,[8],104%
same,residual activity,[9],122%
same,residual activity,[10],99%
same,residual activity,[11],103%
same,residual activity,[12],117%
same,residual activity,[13],114%
same,residual activity,[14],123%
same,residual activity,[15],106%
same,residual activity,[16],105%
same,residual activity,[17],101%
same,residual activity,[18],105%
same,residual activity,[19],108%
same,residual activity,[20],104%
Nc1nc(Nc2ccc(S(N)(=O)=O)cc2)nn1C(=S)Nc1c(F)cccc1F,residual activity,[8],122%
CC(C)(C)c1cc(C=C(C#N)C#N)cc(Br)c1O,residual activity,[1],106%
same,residual activity,[2],103%
same,residual activity,[3],103%
same,residual activity,[4],102%
same,residual activity,[8],98%
same,residual activity,[9],102%
same,residual activity,[10],106%
same,residual activity,[11],97%
same,residual activity,[12],106%
same,residual activity,[14],106%
same,residual activity,[15],97%
same,residual activity,[16],108%
same,residual activity,[17],108%
same,residual activity,[18],98%
same,residual activity,[19],103%
same,residual activity,[20],98%
